USP1 inh – inhibitors of human USP1/UAF1 deubiquitinase. O94782. recombinant USP1/UAF1, Ub-Rhodamine cleavage fluorescence. Potency, µM (titrated, usually from 57.1 µM), for the others: top-dose activity change, negative = inhibition, hits mostly inhibitors. 390,000 tested, 0.23% active; further: potency means the concentration at half of the fitted maximal effect; nearly all actives have a fitted effect of over 60% in size
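Step one: compound is pinned into 1nM USP1/UAF1 in HEPES pH 7.8 buffer with TCEP. Step two: 15 min room-temperature incubation. Step three: Ub-Rho (150nM final) starts cleavage, tracked by fluorescence over six one-minute reads.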
Tb PGK inh – T. brucei PGK inhibition. P07378. PGK/GAPDH coupled, Kinase-Glo luminescence, 60 min. Potency, µM (titrated, usually from 57.5 µM), without a hit: top-dose activity change, negative = inhibition, actives largely listed as inhibitors. 380,000 tested, 0.043% active; further: potency means the concentration at half of the fitted maximal effect; nearly all actives have a fitted effect of over 60% in size
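Luminescent ATP detection (Kinase-Glo Plus) follows a 60-minute room-temperature incubation, with wells lacking PGK as controls. Buffer: 100 mM TEA (pH 7.6), 5 mM MgCl2, 0.01% Tween-20. Coupling enzyme GAPDH (100 nM final) supplies unstable 1,3-BPG in-well.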
GLS inhibitor – blocks human kidney-isoform glutaminase activity; O94925; GLS enzymatic activity, qHTS titration; Potency, µM (top dose mostly 45.5 µM), without a hit: at the highest dose activity change, negative = inhibition, most hits filed as inhibitors; 410,000 tested, 0.21% active; AID 624170; further: potency means the concentration at half of the fitted maximal effect
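hKGA in 45 mM KH2PO4 (pH 8.2), 0.02% Tween-20 with compound, then 1mM L-Glutamine (stock as added) plus glutamate oxidase/HRP/Amplex red coupling mix. Fluorescence read initially and after 30 min at RT; signal change reflects glutamate formation.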
PI4K2A block – inhibitors of human PI4K2A | Q9BTU6 | purified PI4K2A, ADP-Glo luminescence, 1 h; active compounds read low | activity change, negative = inhibition, % at 76.9 µM | 420,000 tested, 0.13% active | AID 1346378; in the data active means activity change below about -50%; inconclusive means mostly about -30% to -49%;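 further: -100% = wells without enzyme as full effect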
Target sequence (Q9BTU6 whole entry, looked up): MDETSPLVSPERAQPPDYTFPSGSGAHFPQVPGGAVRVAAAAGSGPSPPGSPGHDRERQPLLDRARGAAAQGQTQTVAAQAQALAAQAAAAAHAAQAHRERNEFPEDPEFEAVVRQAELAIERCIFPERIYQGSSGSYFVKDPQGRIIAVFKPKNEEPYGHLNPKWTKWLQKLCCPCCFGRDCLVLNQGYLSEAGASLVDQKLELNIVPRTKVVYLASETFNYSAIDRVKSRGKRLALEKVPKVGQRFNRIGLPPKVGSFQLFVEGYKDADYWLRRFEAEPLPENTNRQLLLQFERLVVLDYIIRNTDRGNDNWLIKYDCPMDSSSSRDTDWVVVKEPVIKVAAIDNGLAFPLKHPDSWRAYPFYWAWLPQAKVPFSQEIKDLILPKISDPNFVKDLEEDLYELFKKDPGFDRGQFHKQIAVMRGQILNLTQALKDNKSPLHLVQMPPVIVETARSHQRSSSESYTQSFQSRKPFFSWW
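PI4K2A activity was measured by ADP-Glo luminescence: enzyme (4 ug/mL stock) and phosphatidylinositol (1.2 mM stock) in Tris pH 7.5/MgCl2/EGTA/Triton X-100 buffer were reacted with ATP (300 microM stock) for one hour at ambient temperature.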
Numbers without * were called inactive; i = inactive; u = inconclusive; x = not tested or not shown; [ ] = remark or other dose. In the library only some 0.53% were active in any assay of this set; here they are far more common. Unless noted, the call rests on the fitted dose curve; in most records, active means well fitted curve in the direction sought with a large enough effect; inconclusive means small, poorly fitted or top-dose-only effect, or another doubt; inactive means no such curve, though single readings can be large; an effect the other way counts as inactive or inconclusive. Unless noted, on the % scale 0 is the no-effect control and ±100 the full control effect.

SMILES	USP1 inh	Tb PGK inh	GLS inhibitor	PI4K2A block
Cc1ccccc1NS(=O)(=O)c1cccc(C(=O)Nc2cccc(C(=O)O)c2)c1	-21%	0%	1%	-8
Nc1c(C(=O)OCC(=O)Nc2cccc([N+](=O)[O-])c2)[nH]c(=O)[nH]c1=O	-5%	18µM*	10%	-9
Cc1ccc(/C=C/c2onc(C)c2S(=O)(=O)N2CCC(C(=O)N3CC(C)Oc4ccccc43)CC2)cc1 (stereo unspecified)	u	-4%	0%	0
Cn1ncc(S(=O)(=O)Cc2ccccc2)c(Cl)c1=O	-19%	0%	11µM*	-1
CC(=O)[O][Al][O]C(C)=O	x	x	-10%	x
O=C(/C=C/c1ccco1)Nc1cccc(C(=O)Nc2ccccc2C(=O)O)c1	-19%	32µM*	u	-15
CCC(NC(=O)c1cccc2c1C(=O)N(Cc1cccnc1)C2)c1ccccc1 (stereo unspecified)	x	x	x	-4
CC(C)OC(=O)c1c2c(n3ccccc13)C(=O)c1ccccc1C2=O	28µM*	1%	2%	-1
CCc1cccc2c(CCO)c[nH]c12	x	x	x	-1
O=C(CSc1nc2ccccc2o1)NC1CCCC1	-4%	-4%	-1%	1
CCOC(=O)c1ccc(O)c(O)c1	x	x	x	-1
Cc1ccc2c(c1)c(=O)c1c3n2CCN(C(=O)CCl)C3CC1 (stereo unspecified)	32µM*	-10%	-23%	u
Cc1cccc(N2C(=O)c3cccc4cccc(c34)C2=O)c1	-23%	-3%	-11%	-4
CC(=O)[C@@H]1[C@@H]2C(=O)N(Cc3ccccc3)C(=O)[C@@H]2C2c3ccccc3C=CN21 (stereo partly specified)	18µM*	-6%	-1%	-25
O=C(CCCCCn1c(=O)[nH]c2ccccc2c1=O)NCc1ccccc1	-19%	i	8.9µM*	-2
CCCC1(C)C(C#N)(C#N)C1(C#N)C#N	x	x	x	-3
CC1CCN(S(=O)(=O)c2ccc3c(c2)CCC(=O)N3CC(=O)Nc2cccc(C#N)c2)CC1	8%	14µM*	-6%	-3
O=C(Nc1cccc(C(F)(F)F)c1)Oc1ccccc1N1CCOCC1	-10%	-2%	20%	-1
Cc1ccc(-c2cc3nc(-c4ccco4)cc(N4CCN(Cc5ccoc5)CC4)n3n2)cc1	x	x	x	-7
O=C(O)c1ccc(NC2=C/C(=N/S(=O)(=O)c3ccccc3)c3ccccc3C2=O)cc1	2.8µM*	-26%	8%	u
O=C(O)c1cccc(N2C(=O)c3cc([N+](=O)[O-])cc4cc([N+](=O)[O-])cc(c34)C2=O)c1	-20%	25µM*	u	-67*
Cc1cc2c(cc1CC(=O)c1sccc1S(=O)(=O)Nc1onc(C)c1Cl)OCO2	x	x	x	-1
Cc1ccc(N2C(=O)[C@@H]3[C@H](C2=O)C2c4ccccc4C=CN2[C@@H]3C(=O)c2ccco2)c(C)c1 (stereo partly specified)	4µM*	2%	10%	u
COc1cc(-c2nnn(CC(=O)NC3CCS(=O)(=O)C3)n2)ccc1OCc1ccccc1 (stereo unspecified)	-19%	i	4%	-60*
O=C(OC12CCCN(C1)/C(=C/c1ccc(Cl)cc1)C2)C1CCCCC1 (stereo unspecified)	x	x	x	4
SMILES	USP1 inh	Tb PGK inh	GLS inhibitor	PI4K2A block
Cc1coc2c1c(C)cc1oc(=O)c(Cc3ccccc3)c(C)c12	-8%	0%	0%	-84*
COC(=O)c1cc(-c2ccc(Oc3ccccc3)cc2)c(=O)n2c1CCC2	x	x	x	3
CCN(CC)c1ccc(C=C2C(=O)OC(c3ccccc3)OC2=O)cc1 (stereo unspecified)	-9%	i	2%	1
O=[N+]([O-])c1ccc(N2CCN(c3ccccc3Cl)CC2)cn1	-9%	-1%	-9%	-5
CC(c1ccccc1)c1nnc(NC(=O)Nc2ccccc2)s1 (stereo unspecified)	-12%	-6%	6%	-18
COc1ccc(C=C2C(=O)OC(C)(C)OC2=O)cc1OC	-15%	-4%	2%	-2
CCC(=O)NC1=C(Nc2ccc(N)cc2)C(=O)c2ccccc2C1=O	u	-18%	7.1µM*	-14

From PubChem
